Among the data in PubChem BioAssay (NCI) are growth values, retold here.

Each structure is given as a SMILES string. About 83,000 compounds went through this panel and 20% of them were active in at least one assay; those are over-represented in the sample as a whole.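 Activity criterion: percent growth below 10, measured after cells in 96-well plates were exposed to a single compound concentration for 48 hours.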 Unmarked numbers belong to inactive results. Active and inactive are the calls of the source.

Holding throughout (test): NCI-60 one-dose screen, 48 h (100 = growth as untreated, 0 = no growth, -100 = all killed)
What all share (settings): 10 µM unless noted

Experiment [1] deals with SR leukemia.
The test system of experiment [2] is RPMI-8226 leukemia.
Experiment [3] has as its system OVCAR-8 ovarian.
Experiment [4] deals with OVCAR-5 ovarian.
The test system of experiment [5] is OVCAR-4 ovarian.
Experiment [6] relates to SK-OV-3 ovarian.
Experiment [7] has as its system IGROV1 ovarian.
The test system of experiment [8] is OVCAR-3 ovarian.
For experiment [9], the system named is HS 578T breast.
The subject of experiment [10] is NCI/ADR-RES ovarian.
In experiment [11] the test system is T-47D breast.
Experiment [12] relates to BT-549 breast.
In experiment [13] the test system is MDA-MB-435 melanoma.
Experiment [14] relates to SW-620 colon.
Experiment [15] deals with MCF7 breast.
Experiment [16] concerns HCT-116 colon.
For experiment [17], the system named is HCC-2998 colon.
Experiment [18] concerns KM12 colon.

As to `COC(=O)[C@H]1Cc2c([nH]c3ccccc23)[C@H](c2ccc3c(c2)OCO3)N1`, the growth is 103% in [1]; 97.5% in experiment [2]; 103% in experiment [3]; 100% in experiment [4]; 94% in [5]; 102% in experiment [6]. For the same compound, the growth in experiment [7] is 90.6%; in [8], 99.7%; in [9] it was 102%; in [10] it was 99.8%; in [11] it was 91.8%; in experiment [12], 99.5%. The growth in [13] is 101%; in experiment [14], 102%; in experiment [15], 93.3%; in experiment [16] it was 97.6%; in experiment [17], 97.6%; in experiment [18] it was 99.3%.

Take `FC(F)(F)c1cc(N2CCCCC2)nc(NCCCNc2ccnc3cc(Cl)ccc23)n1`: the growth in experiment [1] was -4.99% (active); in [2] it was 39.9%; in [3] it was 66.2%; in [4] it was 87.6%; in experiment [5] it was 43.4%; in experiment [6], 72.1%. The growth in experiment [7] was 60%; in experiment [8], 54.8%; in experiment [9], 74.7%; in [10] it was 44.9%; in [11], 37.7%; in experiment [12], 61.2%. In addition, the growth in experiment [13] was 76%; in experiment [14] it was 94.3%; in experiment [15], 43.7%; in experiment [16] it was 39.3%; in experiment [17] it was 37.5%; in experiment [18] it was 64.7%.

`N=C(N)c1ccc(-c2ccc(-c3ccc(Cl)cc3Cl)s2)nc1`: the growth in experiment [1] is 5.54% (active); in experiment [2], 0.186% (active); in experiment [3], 36.2%; in experiment [4] it was 80.2%; in experiment [5], 98.2%; in experiment [6], 91.3%. Further, the growth is 50.6% in experiment [7]; 64.4% in experiment [8]; 90.1% in experiment [9]; 96.7% in [10]; 81.2% in [11]; 105% in experiment [12]. In addition, the growth in [13] is 62.5%; in experiment [14], -63.6% (active); in experiment [15], -30.5% (active); in experiment [16] it was -69.5% (active); in [17], -33% (active); in experiment [18], -31.5% (active).

As for `COC(=O)c1cc(-c2ccc(OC)c(OC)c2)[nH]c1N/N=C/c1c(Cl)cccc1Cl`, the growth is 12.1% in experiment [1]; 24.1% in experiment [2]; 41.1% in experiment [3]; 49.4% in experiment [4]; 69.3% in [5]; 42.2% in [6]. Moreover, the growth in [7] is 42.4%; in experiment [8], -19.2% (active); in experiment [9], 14.3%; in experiment [10], 26.8%; in experiment [11] it was 40.9%; in experiment [12], 37.7%. The growth in experiment [13] is -18.3% (active); in experiment [14], 21.3%; in [15], 14.6%; in [16] it was 14.5%; in [17], 53.2%; in experiment [18], 28.7%.

As to `CC1(C)CC[C@]2(CO)CC[C@]3(C)[C@H](CC[C@@H]4[C@@]5(C)CC[C@H](O)C(C)(C)[C@@H]5CC[C@]43C)[C@H]2[C@H]1O`, the growth in experiment [1] is 56.2%; in experiment [2], 100%; in experiment [3], 64.5%; in experiment [4], 114%; in [5] it was 58.5%; in [6], 92.3%. Besides, the growth in experiment [7] was 102%; in experiment [8], 74.7%; in [9], 7.22% (active); in [10], 80.8%; in experiment [11], 75.1%; in experiment [12], 96.2%. Further, the growth in experiment [13] was 91.5%; in experiment [14], 84.9%; in [15] it was 69.2%; in experiment [16], 42.8%; in experiment [17] it was 101%; in [18], 65.2%.

In the case of `Cc1csc(Nc2nc(-c3cccc(Cl)c3)nc(C(Cl)(Cl)Cl)n2)n1`, the growth in experiment [1] is 58.9%; in experiment [2] it was 13.8%; in [3], 58.6%; in [4] it was 46.8%; in experiment [5], 70.1%; in [6] it was 70.8%. Besides, the growth in experiment [7] was 83.1%; in experiment [8], -18.4% (active); in experiment [9] it was 43.5%; in experiment [10] it was 51.6%; in [11], 5.33% (active); in experiment [12], 96.8%. Besides, the growth in experiment [13] is 54.1%; in experiment [14], 42.4%; in experiment [15] it was 20.7%; in experiment [16], 37.9%; in experiment [17] it was 7.13% (active); in [18], 13.8%.

On to `O=C(Nc1ccc(Cl)cc1)C1=NCCCCN1`, for which the growth is 116% in experiment [1]; 96.3% in experiment [2]; 91% in [3]; 85.6% in experiment [4]; 109% in [5]; 88.1% in experiment [6]. Also, the growth in experiment [7] is 79.8%; in experiment [8], 96.9%; in experiment [9], 97.9%; in experiment [10] it was 89.3%; in experiment [11] it was 68.6%; in experiment [12] it was 91.3%. The growth in experiment [13] was 72.6%; in [14] it was 63.8%; in experiment [15] it was 81.5%; in experiment [16], 80%; in experiment [17], 96.2%; in experiment [18], 71.2%.

In the case of `c1ccc(-c2cn3nc(-c4c[nH]c5ccccc45)sc3n2)cc1`, the growth is 21.7% in experiment [1]; 91.8% in experiment [2]; 93.3% in experiment [3]; 74.2% in experiment [4]; 70.4% in experiment [5]; 80.4% in experiment [6]. The growth in experiment [7] is 56.5%; in experiment [8], 86.1%; in experiment [9] it was 84.5%; in experiment [10], 84.3%; in experiment [11], 62.6%; in experiment [12], 91.3%. Also, the growth was 26.5% in [13]; 73.5% in [14]; 59.1% in [15]; 84.2% in experiment [16]; 89.6% in [17]; 58.3% in experiment [18].
